Assay [1] in a line: BSK_LPS_PGE2: BioMAP Diversity Plus: LPS Assay for Prostaglandin E2 (PGE2) Biomarker Activity (AID 2283082). Conditions: primary human HUVEC with PBMC; actives raise or lower the signal. An outline of the steps: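 PGE2 release measured by ELISA in an LPS-activated co-culture of human umbilical vein endothelial cells and peripheral blood mononuclear cells, read at 24 h post-dosing. DMSO served as baseline for bidirectional curve fitting.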

Read-out in assay [2]: Macrophage colony-stimulating factor (MCSF), CSF1 (gene 1435)
Nature of the assay: BSK_LPS_MCSF: BioMAP Diversity Plus: LPS Assay for Macrophage colony-stimulating factor (MCSF) Biomarker Activity (AID 2283083). Conditions: primary human HUVEC with PBMC; actives raise or lower the signal. In outline:
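Human umbilical vein endothelial cells co-cultured with peripheral blood mononuclear cells were exposed to compound for 24 h. M-CSF levels were measured by ELISA, and bidirectional curve fitting used DMSO as the negative control and baseline.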

Read-out in assay [3]: Tissue Factor, F3 (gene 2152)
Nature of the assay: BSK_LPS_TissueFactor: BioMAP Diversity Plus: LPS Assay for Tissue Factor Biomarker Activity (AID 2283084). Conditions: primary human HUVEC with PBMC; actives raise or lower the signal. In outline: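 Human umbilical vein endothelial cells co-cultured with peripheral blood mononuclear cells were dosed and stimulated with LPS. Cell-surface CD142 was quantified by ELISA at 24 h. Activity was fitted bidirectionally against DMSO baseline.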

Read-out in assay [4]: Tumor necrosis factor (Homo sapiens) (UniProt P01375)
Kind of assay: BSK_LPS_TNFa: BioMAP Diversity Plus: LPS Assay for Tumour Necrosis Factor alpha (TNFa) Biomarker Activity (AID 2283085).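 On AC50: TNFa protein level quantified by ELISA in the co-culture.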 The settings on record: primary human HUVEC with PBMC; actives raise or lower the signal. An outline of the steps: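 TNFa was quantified by ELISA in LPS-activated co-cultures of human endothelial cells and PBMC, 24 h post-dosing. Both increases and decreases versus DMSO were fitted.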

Read-out in assay [5]: Vascular cell adhesion molecule 1 (VCAM1), VCAM1 (gene 7412)
Nature of the assay: BSK_LPS_VCAM1: BioMAP Diversity Plus: LPS Assay for Vascular cell adhesion molecule 1 (VCAM1) Biomarker Activity (AID 2283086). Conditions: primary human HUVEC with PBMC; actives raise or lower the signal. An outline of the steps:
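VCAM-1 quantified by ELISA in an LPS-activated co-culture of human endothelial cells and peripheral blood mononuclear cells, read 24 h post-treatment. Fitted in both directions versus DMSO; parallel SRB staining flags overt cytotoxicity.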

Read-out in the next assay: CD38, CD38 (gene 952)
Nature of the assay: BSK_SAg_CD38: BioMAP Diversity Plus: SAg Assay for CD38 Biomarker Activity (AID 2283087). The settings on record: primary human HUVEC with PBMC; actives raise or lower the signal. An outline of the steps:
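CD38 quantified by ELISA (fluorescence) in a superantigen-activated endothelial cell–PBMC co-culture at 24 h post-dose. Activity fitted in both directions relative to DMSO; parallel SRB and Alamar Blue cytotoxicity read-outs.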

Read-out in another assay: CD40, CD40 (gene 958)
Kind of assay: BSK_SAg_CD40: BioMAP Diversity Plus: SAg Assay for CD40 Biomarker Activity (AID 2283088). The settings on record: primary human HUVEC with PBMC; actives raise or lower the signal. An outline of the steps: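 Human umbilical vein endothelial cells co-cultured with PBMC; CD40 levels measured by ELISA with fluorescence read-out 24 h after chemical dosing. Gain or loss of signal fitted bidirectionally against DMSO baseline.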

Read-out in another assay: CD69, CD69 (gene 969)
Kind of assay: BSK_SAg_CD69: BioMAP Diversity Plus: SAg Assay for CD69 Biomarker Activity (AID 2283089).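 On AC50: cell surface CD69 protein quantified by ELISA with fluorescence detection.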 Conditions: primary human HUVEC with PBMC; actives raise or lower the signal. In outline: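 ELISA, fluorescence read-out: CD69 on human umbilical vein endothelial cell + PBMC co-culture, 24 h post-dosing. Gain or loss of signal fitted bidirectionally against DMSO baseline.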

Read-out in assay [6]: Monocyte Chemoattractant Protein-1 (MCP1), CCL2 (gene 6347)
Nature of the assay: BSK_SAg_MCP1: BioMAP Diversity Plus: SAg Assay for Monocyte Chemoattractant Protein-1 (MCP1) Biomarker Activity (AID 2283090). Conditions: primary human HUVEC with PBMC; actives raise or lower the signal. An outline of the steps:
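Values derive from bidirectional fitting of ELISA-measured MCP1 against DMSO controls. Readings were taken 24 h after dosing human vascular endothelial cells co-cultured with peripheral blood mononuclear cells under superantigen stimulation.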

Read-out in assay [7]: E-selectin (Homo sapiens) (UniProt P16581)
Nature of the assay: BSK_SAg_Eselectin: BioMAP Diversity Plus: SAg Assay for Eselectin Biomarker Activity (AID 2283091). Conditions: primary human HUVEC with PBMC; actives raise or lower the signal. In outline:
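HUVEC co-cultured with PBMC, compound dosed then read at 24 h; E-selectin measured by ELISA. Activity fitted bidirectionally against DMSO as negative control and baseline.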

Read-out in assay [8]: Monokine induced gamma interferon (MIG), CXCL9 (gene 4283)
Nature of the assay: BSK_SAg_MIG: BioMAP Diversity Plus: SAg Assay for Monokine induced gamma interferon (MIG) Biomarker Activity (AID 2283092). The settings on record: primary human HUVEC with PBMC; actives raise or lower the signal. In outline:
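ELISA readout of MIG/CXCL9; primary human umbilical vein endothelial cells co-cultured with peripheral blood mononuclear cells; 24 h post-dose; gain/loss fit vs DMSO baseline.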

Assay [9] is described as follows: BSK_SAg_PBMCCytotoxicity: PBMC Cytotoxicity Assessment in the BioMAP Diversity Plus: SAg Assay (AID 2283093).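 Further: PBMC viability measured as Alamar Blue reduction fluorescence at 546/580 nm; fitted both ways against DMSO so a hit may be loss or gain of signal.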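 On AC50: PBMC superantigen activated with SEB plus TSST-1 one hour after compound addition.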 Conditions: primary human HUVEC with PBMC. An outline of the steps: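 Alamar Blue reduction (6 h, 546/580 nm) reports PBMC cytotoxicity after 90 h superantigen activation (SEB, TSST-1; 20 ng/mL final each) with 1 h compound pre-treatment. Gain or loss of signal fitted versus DMSO.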

Read-out in assay [10]: Interleukin-8 (IL8), CXCL8 (gene 3576)
Kind of assay: BSK_SAg_IL8: BioMAP Diversity Plus: SAg Assay for Interleukin-8 (IL8) Biomarker Activity (AID 2283094). Conditions: primary human HUVEC with PBMC; actives raise or lower the signal. An outline of the steps: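 ELISA readout of IL-8 from a superantigen-activated endothelial/PBMC primary human co-culture, taken 24 h post-dosing and fitted in both directions against DMSO; parallel SRB total-protein staining flags overt cytotoxicity.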

Assay [11] is described as follows: BSK_SAg_Proliferation: Cell Proliferation Assessment in the BioMAP Diversity Plus: SAg Assay (AID 2283095).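 Further: relative cell number as total protein by SRB absorbance in sub-confluent culture.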 Conditions: primary human HUVEC with PBMC. In outline:
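Relative cell number in the endothelial cell/PBMC co-culture was quantified at 96 h by SRB staining (0.1% SRB, 10% TCA fixation, read at 560 nm). Curves were fitted in both directions relative to DMSO baseline.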

Assay [12] can be described thus: BSK_SAg_SRB: Viability Assessment in the BioMAP Diversity Plus: SAg Assay (AID 2283096).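 Further: cells read one day after compound addition; hits may be either gain or loss of signal compared with DMSO.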 Conditions: primary human HUVEC with PBMC. An outline of the steps:
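This overt-cytotoxicity endpoint quantifies protein in human endothelial/PBMC co-cultures at 24 h using SRB absorbance (560 nm) after trichloroacetic acid fixation. Values reflect signal change from the DMSO negative control, fitted bidirectionally.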

Active and inactive are the calls of the source. How the source made its calls: active means hit-call score of the fitted dose curve at least 0.9, where 1 is the maximum; inactive means score below 0.9.

As a reminder, the AC50 is the concentration at which the activity in the assay is half-maximal.

E-selectin (Homo sapiens), sequence (P16581 whole entry, looked up): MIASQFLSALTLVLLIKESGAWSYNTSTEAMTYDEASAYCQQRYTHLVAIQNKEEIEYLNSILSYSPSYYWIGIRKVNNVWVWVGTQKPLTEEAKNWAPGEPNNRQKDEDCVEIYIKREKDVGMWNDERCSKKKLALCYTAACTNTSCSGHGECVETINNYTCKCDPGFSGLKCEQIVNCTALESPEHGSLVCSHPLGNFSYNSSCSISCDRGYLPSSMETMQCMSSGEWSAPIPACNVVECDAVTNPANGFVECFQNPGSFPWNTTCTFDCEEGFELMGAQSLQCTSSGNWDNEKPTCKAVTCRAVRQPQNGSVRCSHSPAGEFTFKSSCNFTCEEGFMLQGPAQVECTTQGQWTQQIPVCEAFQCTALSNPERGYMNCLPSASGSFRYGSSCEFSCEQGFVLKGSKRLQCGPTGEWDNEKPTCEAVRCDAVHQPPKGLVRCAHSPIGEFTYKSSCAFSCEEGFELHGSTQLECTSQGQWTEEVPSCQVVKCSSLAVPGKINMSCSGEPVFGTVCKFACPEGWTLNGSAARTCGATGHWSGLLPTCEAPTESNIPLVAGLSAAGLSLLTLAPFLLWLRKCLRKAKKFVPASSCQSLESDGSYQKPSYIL
Tumor necrosis factor (Homo sapiens), sequence (P01375 whole entry, looked up): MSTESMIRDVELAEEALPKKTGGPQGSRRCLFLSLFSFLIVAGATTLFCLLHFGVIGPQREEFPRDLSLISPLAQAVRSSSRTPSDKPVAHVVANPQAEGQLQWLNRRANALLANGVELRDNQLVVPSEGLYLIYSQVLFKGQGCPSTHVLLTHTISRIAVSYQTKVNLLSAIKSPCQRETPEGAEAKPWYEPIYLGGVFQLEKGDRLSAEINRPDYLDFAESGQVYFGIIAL

As for `CCCC(=O)OCC`, the outcome in assay [1] was “inactive”; in [2], “inactive”; in [3] it was “inactive”; in assay [4], “inactive”; in assay [5] it was “inactive”; with CD38, CD38 (gene 952) it was “inactive”. The outcome in the assay with CD40, CD40 (gene 958) is “inactive”; with CD69, CD69 (gene 969), “inactive”; in assay [6] it was “inactive”; in [7], “inactive”; in assay [8], “inactive”; in [9], “inactive”. The result in assay [10], in assay [11] and in assay [12] was inactive.

Take `O=C(O)c1cccc(Oc2ccccc2)c1`: the outcome was “inactive” in [1]; “inactive” in assay [2]; “inactive” in assay [3]; “inactive” in assay [4]; “inactive” in [5]; “inactive” with CD38, CD38 (gene 952). In addition, the outcome is “inactive” with CD40, CD40 (gene 958); “inactive” in the assay with CD69, CD69 (gene 969); “inactive” in assay [6]; “inactive” in [7]; “inactive” in [8]; “inactive” in assay [9]. The result in assay [10], in [11] and in assay [12] was inactive.

As to `C[C@](N)(Cc1ccc(O)c(O)c1)C(=O)O`, the outcome is “inactive” in assay [1]; “inactive” in assay [2]; “inactive” in assay [3]; “inactive” in assay [4]; “inactive” in assay [5]; “inactive” in the assay with CD38, CD38 (gene 952). For the same compound, the outcome with CD40, CD40 (gene 958) was “inactive”; in the assay with CD69, CD69 (gene 969), “inactive”; in assay [6], “inactive”; in [7], “inactive”; in [8] it was “inactive”; in [10], “inactive”. Moreover, the outcome in assay [12] was inactive. For the same compound, the AC50 was 10.8 µM (active) in assay [9] and 23.9 µM (active) in assay [11].

On to `COCCOCCOCCOC`, for which the outcome in assay [1] is “inactive”; in assay [2], “inactive”; in assay [3], “inactive”; in [4], “inactive”; in assay [5] it was “inactive”; with CD38, CD38 (gene 952) it was “inactive”. Further, the outcome was “inactive” with CD40, CD40 (gene 958); “inactive” with CD69, CD69 (gene 969); “inactive” in assay [6]; “inactive” in assay [7]; “inactive” in assay [8]; “inactive” in [9]. The outcome in assay [10], in [11] and in [12] was inactive.

On to `CC1(C)C(=O)N(Br)C(=O)N1Br`, for which the outcome in [1] is “inactive”; in [2], “inactive”; in assay [3] it was “inactive”; in assay [4] it was “inactive”; in [5] it was “inactive”; in the assay with CD38, CD38 (gene 952) it was “inactive”. The outcome with CD40, CD40 (gene 958) is “inactive”; with CD69, CD69 (gene 969), “inactive”; in assay [6], “inactive”; in assay [7] it was “inactive”; in [8], “inactive”; in assay [9], “inactive”. For the same compound, the result in [10], in [11] and in assay [12] was inactive.

As to `O=C(O)c1cccc(N(Cc2cccnc2)c2ccc(OC(F)F)c(OC(F)F)c2)c1`, the AC50 was 12.2 µM (active) in assay [1]; 9.14 µM (active) in [3]; 1.95 µM (active) in [4]; 15.9 µM (active) in assay [5]; 3.61 µM (active) with CD38, CD38 (gene 952); 13.7 µM (active) in the assay with CD40, CD40 (gene 958). Besides, the concentration at half-maximal activity (AC50) was 4.01 µM (active) with CD69, CD69 (gene 969); 6.77 µM (active) in assay [6]; 1.81 µM (active) in assay [7]; 2.31 µM (active) in assay [10]; 7.83 µM (active) in [11]. For the same compound, the result in assay [2], in assay [8], in assay [9] and in [12] was inactive.

As to `CC(=O)OC[C@H]1O[C@@](COC(C)=O)(O[C@H]2O[C@H](COC(C)=O)[C@@H](OC(C)=O)[C@H](OC(C)=O)[C@H]2OC(C)=O)[C@@H](OC(C)=O)[C@@H]1OC(C)=O`, the outcome in assay [1] is “inactive”; in assay [2], “inactive”; in assay [3], “inactive”; in assay [4], “inactive”; in [5], “inactive”; with CD38, CD38 (gene 952), “inactive”. Further, the outcome with CD40, CD40 (gene 958) is “inactive”; with CD69, CD69 (gene 969) it was “inactive”; in assay [6], “inactive”; in [7], “inactive”; in assay [8], “inactive”; in [9], “inactive”. Besides, the outcome in [10], in assay [11] and in assay [12] was inactive.

In the case of `O=C1CCC(N2C(=O)c3ccccc3C2=O)C(=O)N1` (stereo not given), the outcome was “inactive” in assay [1]; “inactive” in assay [2]; “inactive” in [3]; “inactive” in [4]; “inactive” in assay [5]; “inactive” with CD38, CD38 (gene 952). In addition, the outcome in the assay with CD40, CD40 (gene 958) is “inactive”; with CD69, CD69 (gene 969), “inactive”; in assay [6], “inactive”; in assay [7], “inactive”; in [8], “inactive”; in assay [9], “inactive”. Moreover, the result in [10], in assay [11] and in assay [12] was inactive.

These data come from PubChem BioAssay (EPA / NIEHS).
